PubChem BioAssay AID720513 (Broad Institute, 2013)
The campaign covered roughly 2,100 compounds. About 480 (23%) were called active. Not shown: some 5% with an inconclusive outcome.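 How the source made its calls: active means fitted curve reaches 40% activation at or below the top valid concentration, in every replicate test; inconclusive means replicate tests disagree on the call; inactive means the rest, including activity in the opposite direction.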 Only a sample is shown. Potency and affinity values are given separately.

assay: activators raising PGC1a acetylation in cells, dose response, cell-based, cherry-picked samples, set 6 (AID 720513); conditions: U2OS PGC1a acetylation AlphaLISA, overnight, 0 = neutral, -100 = inhibitor control; series mostly up to 19.5 µM;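 further: cells made to overexpress flag tagged PGC1a plus GCN5 acetyltransferase by viral infection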

outcome, inactive:
Cc1ccc(C)c(C(=O)Cn2ncc(Cl)c(Cl)c2=O)c1
COc1ccc(C#Cc2ccc([C@@H]3[C@H](CO)N4CCCCN(C(=O)Nc5ccccc5)C[C@@H]34)cc2)cc1
C[C@H]1CN([C@@H](C)CO)S(=O)(=O)c2ccc(-c3ccccc3)cc2O[C@@H]1CN(C)Cc1cccc(F)c1
C[C@H](CO)N1C[C@H](C)[C@@H](CN(C)Cc2ccc3c(c2)OCO3)Oc2cc(-c3cccc(C(=O)N(C)C)c3)ccc2S1(=O)=O
COc1ccccc1-c1ccc2c(c1)O[C@@H](CN(C)Cc1ccc3c(c1)OCO3)[C@@H](C)CN([C@H](C)CO)S2(=O)=O
CCCC#Cc1ccc2c(c1)O[C@@H](CN(C)Cc1ccc3c(c1)OCO3)[C@@H](C)CN([C@H](C)CO)S2(=O)=O
C[C@@H]1CN([C@H](C)CO)S(=O)(=O)c2ccc(-c3cncnc3)cc2O[C@H]1CN(C)Cc1cccnc1
COc1cccc(-c2ccc3c(c2)O[C@H](CN(C)Cc2ccncc2)[C@@H](C)CN([C@@H](C)CO)S3(=O)=O)c1
CC(C)CC#Cc1ccc2c(c1)O[C@@H](CN(C)Cc1ccc3c(c1)OCO3)[C@H](C)CN([C@H](C)CO)S2(=O)=O
C[C@H]1CN([C@@H](C)CO)S(=O)(=O)c2ccc(C#CCN(C)C)cc2O[C@H]1CN(C)Cc1ccc2c(c1)OCO2
Cc1cccc(CC2CC(=O)N(C3CCCCC3)C2=O)c1 (stereo not drawn)
CCCCn1c(=O)[nH]c(=O)c2c1nc(-c1ccc(OCCC)c(OCC)c1)n2C
Oc1ccc(-c2nc(-c3ccc(O)c(O)c3)cs2)cc1
Cc1cccc(COc2ccc(/C=C3/C(=O)N(C)C(=S)N3C)cc2)c1
COc1ccc(CCN(C)C(=O)CN2C(=O)NC3(CCCc4ccccc43)C2=O)cc1OC (stereo not drawn)
C/C(=C\C(=O)N1CCc2ccccc21)C(=O)O
O=C(Nc1cccc2c1CCCC2)c1ccccc1Br
CC(C)(C)NCCC(O)c1cc(C(F)(F)F)nc2c(C(F)(F)F)cccc12 (stereo not drawn)
CCN(CC)CC#CCOC(c1ccccc1)c1ccccc1
O=[N+]([O-])c1ccc(Oc2ccc(F)cc2)c2ccncc12
O=C(Nc1cc(C(F)(F)F)ccc1N1CCOCC1)c1ccccc1
COc1ccc(Br)cc1S(=O)(=O)NCc1ccccc1
O=C(O)CCCC(=O)Nc1ccc(Br)cc1C(=O)O
CC(C)[C@H]1COCCS(=O)(=O)N1Cc1ccccc1F
C[C@H](CO)N1C[C@H](C)[C@H](CN(C)S(=O)(=O)c2ccccc2C#N)OCc2cnnn2CCCC1=O
CC1CC1C(=O)N(C)CC(=O)Nc1cccc(F)c1 (stereo not drawn)
CCCN(C)C[C@@H]1Oc2cc(C#CC3CCCC3)ccc2S(=O)(=O)N([C@H](C)CO)C[C@@H]1C
CCOCCCNC(=O)c1ccccc1SC
Fc1cccc(-c2ccc([C@@H]3[C@@H]4CN(Cc5nccs5)C[C@H]3N4)cc2)c1
Fc1cccc(CN2C[C@@H]3N[C@H](C2)[C@@H]3c2ccc(-c3cccc(F)c3)cc2)c1
c1csc(CNc2ncnc3ccc(-c4ccoc4)cc23)c1
CCS(=O)(=O)c1ccc2oc(Nc3ccccc3Br)nc2c1
CCN1C(=O)CCCc2ccccc21
O=C(NCC[C@@H]1CC[C@H](NS(=O)(=O)Cc2ccccc2)[C@H](CO)O1)C1CCC1
CC(=O)c1ccc(Nc2cc(C)nc3ccc(C)cc23)cc1
Nc1nc(Nc2ccccc2)nc2ccccc12
CN(C)CC(=O)N1CCCCN2[C@@H](CO)[C@H](c3ccc(/C=C/c4ccccc4)cc3)[C@@H]2C1
COC(=O)c1ccc(C(=O)OC)c(NC(=O)COC(=O)CCOc2ccc(C)cc2)c1
Cc1ccc(NC(=O)COC(=O)COc2ccc(Cl)cc2)c([N+](=O)[O-])c1
Cc1cc(C)cc(OC(=O)CS(=O)c2ccc(C(F)(F)F)cc2[N+](=O)[O-])c1 (stereo not drawn)
C[C@@H]1CCCCO[C@@H](CN(C)S(C)(=O)=O)[C@H](C)CN([C@@H](C)CO)C(=O)c2cc(NC(=O)c3ccccc3)ccc2O1
COc1nc(OCCNS(=O)(=O)c2ccc(C)cc2)nc(N(C)C)n1
Cc1ccc(CC(=O)Nc2nccs2)cc1
O=C(Nc1nc(-c2ccc3ccccc3c2)cs1)c1ccc(N2C(=O)CCC2=O)cc1
C[C@H]1CN([C@@H](C)CO)C(=O)c2cc(NC(=O)Nc3cccc4ccccc34)ccc2O[C@H]1CN(C)S(=O)(=O)c1ccc(Cl)cc1
N#C[C@H]1[C@H](c2ccc(C#CC3CCCC3)cc2)[C@H](CO)N1C(=O)Cc1ccccn1
N#C[C@@H]1[C@@H](c2ccc(-c3ccccc3)cc2)[C@@H](CO)N1C(=O)Cc1ccncc1
C[C@H](CO)N1C[C@H](C)[C@H](CN(C)C(=O)NC2CCCCC2)Oc2cc(C#Cc3cccc(F)c3)ccc2S1(=O)=O
CS(=O)(=O)c1sc2nc(-c3cccs3)cc(-c3ccccc3)c2c1N
COc1ccc(NC(=O)c2ccc3c(c2)OCO3)cc1Cl
COc1ccc(C(=O)Nc2cccc(S(C)(=O)=O)c2)cc1OC
C[C@@H]1CN([C@@H](C)CO)C(=O)c2cc(C#CCN(C)C)cnc2O[C@H]1CN(C)Cc1ccc(F)cc1
Fc1cccc(CN2C[C@@H]3N[C@H](C2)C3c2ccc(/C=C/c3ccccc3)cc2)c1 (stereo partly drawn)
CCOC(=O)c1oc2nc3c(cc2c1N)COC(C)(C)C3
C[C@H]1CN([C@@H](C)CO)C(=O)c2cc(C#CC(C)(C)O)cnc2O[C@@H]1CN(C)C(=O)C1CCC1
CC1CCCCN1C(=O)CN(C)S(=O)(=O)c1cccc2nsnc12 (stereo not drawn)
O=C(Nc1ccc(F)cc1)C1CCCN1S(=O)(=O)c1cccc2nsnc12 (stereo not drawn)
O=c1c2c3c(sc2n2cnnc2n1Cc1ccccc1)CN(Cc1ccccc1)CC3
